Screening data (PubChem BioAssay)
pPAFAH inh = pPAFAH (human) enzyme inhibition; Q13093; recombinant pPAFAH, FP-rhodamine probe fluorescence polarization; inhibition, % at 3.39 µM; 330,000 tested, 1.5% active; AID 463082;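 active = inhibition above the mean inhibition across the screen plus 3 SD, cut at about 25% in these data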;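 note: inhibitors block binding of the rhodamine activity-based probe so polarization drops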
Target sequence (Q13093 whole entry, looked up): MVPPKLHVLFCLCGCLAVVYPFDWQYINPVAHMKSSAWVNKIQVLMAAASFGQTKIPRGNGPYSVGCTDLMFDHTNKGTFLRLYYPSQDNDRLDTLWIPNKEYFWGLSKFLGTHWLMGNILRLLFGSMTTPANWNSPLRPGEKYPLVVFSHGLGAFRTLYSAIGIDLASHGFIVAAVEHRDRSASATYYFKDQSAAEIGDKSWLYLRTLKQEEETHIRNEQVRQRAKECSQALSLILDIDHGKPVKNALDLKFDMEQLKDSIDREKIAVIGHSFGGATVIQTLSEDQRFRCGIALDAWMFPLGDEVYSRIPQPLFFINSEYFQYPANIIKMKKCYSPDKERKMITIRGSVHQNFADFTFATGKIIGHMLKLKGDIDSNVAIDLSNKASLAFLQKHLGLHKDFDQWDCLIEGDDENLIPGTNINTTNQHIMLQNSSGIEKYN
ZTA DNA inh = ZTA (EBV) inhibition in EBNA-1 counter-screen | AID 2234 | ZTA-DNA binding, fluorescence polarization | inhibition, % at 11 µM | P03206 | 320,000 tested, 0.15% active; in the data active = inhibition above about 33%
EBNA-1 inh = blocks EBNA-1 binding to DNA. EBNA-1 DNA binding, fluorescence polarization. 300,000 tested, 0.34% active. inhibition, % at 14.8 µM; in the data active = inhibition above about 28%
PAFAH1B2 FP inh = PAFAH1B2 (human) inhibition | AID 492953 | inhibition, % at 3.39 µM | recombinant PAFAH1B2, FP-rhodamine activity probe, fluorescence polarization | 340,000 tested, 1.2% active | P68402;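 active = inhibition above the mean of all tested compounds plus 3 SD, cut at about 24% in these data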
PAFAH1B3 FP inh = blocks human PAF acetylhydrolase 1B catalytic subunit 3. Q15102. recombinant PAFAH1B3, FP-rhodamine probe, fluorescence polarization. inhibition, % at 3.39 µM. 340,000 tested, 0.28% active. AID 492972;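 active = inhibition above the screen-wide average of all tested compounds plus 3 SD, cut at about 25% in these data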
Target sequence (Q15102 whole entry, looked up): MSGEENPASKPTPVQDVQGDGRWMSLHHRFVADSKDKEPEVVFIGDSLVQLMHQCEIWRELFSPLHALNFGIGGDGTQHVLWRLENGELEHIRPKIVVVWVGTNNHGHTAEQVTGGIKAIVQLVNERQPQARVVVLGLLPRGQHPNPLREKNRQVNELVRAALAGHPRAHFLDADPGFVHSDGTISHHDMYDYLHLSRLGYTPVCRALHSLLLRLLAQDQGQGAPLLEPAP
PAFAH2 FP inh = PAFAH2 (human) inhibition | Q99487 | AID 492956 | recombinant PAFAH2, FP-rhodamine activity probe, fluorescence polarization | 340,000 tested, 0.99% active | inhibition, % at 3.39 µM;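 active = inhibition above the mean over all tested compounds plus 3 SD, cut at about 30% in these data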;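 note: inhibitors block probe labeling of enzyme so polarization drops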
Zta DNA confirm = EBV ZTA DNA binding inhibition, confirmation. AID 2361. inhibition, % at 11.1 µM. 320 tested, 30% active. shares compounds with ZTA DNA inh. Zta-ZRE DNA binding, fluorescence polarization;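 active = mean inhibition across triplicate runs above the hit threshold derived for the original primary screen, cut at about 33% in these data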
EBNA-1 counter = blocks EBNA-1 DNA binding in ZTA counter-screen. shares compounds with ZTA DNA inh. inhibition, % at 14.8 µM. 320 tested, under 10 active. fluorescence polarization; call rule not given here
pPAFAH FP conf = pPAFAH (human) inhibition, confirmed; shares compounds with pPAFAH inh; recombinant pPAFAH, FP-Rh probe fluorescence polarization; inhibition, % at 3.39 µM; 2,300 tested, 72% active; AID 463230;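 active = mean inhibition of the triplicate above the hit cutoff set for the earlier primary screen, cut at about 25% in these data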
PAFAH1B3 conf FP = PAFAH1B3 (human) inhibition, confirmed; AID 493032; inhibition, % at 3.39 µM; recombinant PAFAH1B3, FP-Rh activity-based probe, fluorescence polarization; 390 tested, 30% active; shares compounds with PAFAH1B3 FP inh;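 active = average inhibition over triplicate runs above the hit cutoff set in the earlier primary screen, cut at about 25% in these data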
Of the large screens only hits and unclear results are named; the others gave an inactive call (follow-up assays come after a bar, where shown). A selection: hits, their analogues and other compounds. The true share with any hit is near 2.9%.

CC1CCN(C(=O)CCl)CC1	none
CCN(CC)c1ccc(N=Cc2c(O)n(-c3cc(OC)ccc3OC)c(=O)[nH]c2=O)cc1	pPAFAH inh 38, ZTA DNA inh 34 | Zta DNA confirm inactive | EBNA-1 counter inactive | pPAFAH FP conf inactive
Cc1oc(-c2ccccc2)nc1CN1C(=O)CN=C(c2ccccc2)c2ccccc21	none
O=C1NC(=O)C(CCc2ccncc2)(CCc2ccncc2)C(=O)N1Cc1ccc(F)cc1	none
CCCCC(=O)N/N=C/c1c(O)n(CC)c(=S)[nH]c1=O	ZTA DNA inh 36 | Zta DNA confirm inactive | EBNA-1 counter inactive
Cc1cccc(N2C(=O)/C(=C/c3ccc(CN(CCC#N)S(C)(=O)=O)o3)C(=O)NC2=S)c1	none
Cc1ccc(-c2cc(-c3ccccc3)cc(-c3ccccc3)[n+]2-c2ccc(C(=O)O)cc2)cc1	pPAFAH inh 38 | pPAFAH FP conf inactive
Cc1ccc2c(c1)=C/C(=C\c1c(O)[nH]c(=S)[nH]c1=O)C(=O)N=2	none (no result: PAFAH1B2 FP inh, PAFAH1B3 FP inh, PAFAH2 FP inh)
CCOC(=O)CC(NC(=O)C(Cc1ccc(N(CCCl)CCCl)cc1)NC(C)=O)C(=O)OCC (configuration not stated)	none
O=C1C2CCCN2C(c2cccnc2)N1c1nccs1 (configuration not stated)	none
O=C(NC(=C(Cl)Cl)P(=O)(c1ccccc1)c1ccccc1)c1ccccc1	none
COc1ccc2c(c1)C(NC(C)=O)CCc1cc(OC)c(OC)c(OC)c1-2 (configuration not stated)	none (no result: pPAFAH inh, ZTA DNA inh, EBNA-1 inh)
CCN(CC)c1ccc(N=Cc2c(O)n(Cc3ccco3)c(=O)[nH]c2=O)cc1	pPAFAH inh 46, ZTA DNA inh 37 | Zta DNA confirm inactive | EBNA-1 counter inactive | pPAFAH FP conf inactive
C[n+]1c2ccccc2nc2ccc(NCCO)cc21	pPAFAH inh 72, ZTA DNA inh 60, PAFAH1B2 FP inh 72, PAFAH1B3 FP inh 82, PAFAH2 FP inh 83 | Zta DNA confirm 48 | EBNA-1 counter inactive | pPAFAH FP conf 58
Cc1nc2c(=O)n(C)c(=O)nc-2n(C)n1	ZTA DNA inh 46, PAFAH1B2 FP inh 28, PAFAH1B3 FP inh 66, PAFAH2 FP inh 54 | Zta DNA confirm 71 | EBNA-1 counter inactive
CCc1ccc(N2C(=O)NC(=O)/C(=C\c3cc(C)n(-c4cc(C(=O)O)cc(C(=O)O)c4)c3C)C2=O)cc1	ZTA DNA inh 37 | Zta DNA confirm inactive | EBNA-1 counter inactive
O=[N+]([O-])c1cc(O)c(O)c([N+](=O)[O-])c1	pPAFAH inh 37, PAFAH2 FP inh 37 | pPAFAH FP conf 70
CN(C)CCSCc1nnc2n1-c1ccc(Cl)cc1C(c1ccccc1Cl)=NC2	none
O=C(N/N=C/c1c(O)n(CCC2=CCCCC2)c(=S)[nH]c1=O)c1ccccc1	pPAFAH inh 52, PAFAH1B2 FP inh 29 | pPAFAH FP conf 42
NC(=O)c1ccc(N=Cc2c(O)n(Cc3ccco3)c(=O)[nH]c2=O)cc1	none
CC[C@H](C)/C=C(C)/C=C/C1=CC2=C(Cl)C(=O)[C@@](C)(OC(C)=O)C(=O)C2=CO1	pPAFAH inh 79, PAFAH2 FP inh 45 | pPAFAH FP conf 79
CNc1ccc2nc3ccccc3[n+](C)c2c1	pPAFAH inh 88, ZTA DNA inh 83, EBNA-1 inh 45, PAFAH1B2 FP inh 99, PAFAH1B3 FP inh 100, PAFAH2 FP inh 108 | pPAFAH FP conf 81
CN1C(=O)/C(=C/C=C/c2ccco2)C(=O)NC1=S	ZTA DNA inh 34 | Zta DNA confirm 69 | EBNA-1 counter inactive
COc1ccc(OC)c(N2C(=O)NC(=O)/C(=C/c3ccc([N+](=O)[O-])s3)C2=O)c1	pPAFAH inh 62, PAFAH1B2 FP inh 55, PAFAH1B3 FP inh 69, PAFAH2 FP inh 66 | pPAFAH FP conf 58
O=C1C(=O)c2ccccc2-c2ccccc21	ZTA DNA inh 65, PAFAH1B2 FP inh 43, PAFAH1B3 FP inh 71, PAFAH2 FP inh 58 | Zta DNA confirm 68 | EBNA-1 counter inactive
CC(=O)N1CN2CN(C1)CN(C(C)=O)C2	none
Cn1c(O)c(/C=N/N2CCCCC2)c(=O)[nH]c1=O	ZTA DNA inh 37 | Zta DNA confirm inactive | EBNA-1 counter inactive
O=C(O)CC1OCC=C2CN3CCC45C6=CC(=O)C(=O)C([N+](=O)[O-])=C6NC4C1C2CC35 (configuration not stated)	ZTA DNA inh 41, PAFAH1B3 FP inh 72 | Zta DNA confirm 67 | EBNA-1 counter inactive | PAFAH1B3 conf FP inactive
COC(=O)CC(NC(=S)N1CC2C[C@@H](C1)Cn1c2cccc1=O)C(=O)OC (some centres not stated)	none
Cn1c(O)c(/C=C2/C=CC=N2)c(=O)[nH]c1=O	none
O=c1[nH]c(O)c(N=Nc2ccc(SC(F)F)cc2)c(=O)[nH]1	none
COC(=O)C(O)(c1ccc(NC(=O)Oc2ccccc2)cc1)C(F)(F)F (configuration not stated)	none
COc1ccc(-n2c(/C=C/c3ccc(O)c(O)c3)nc3ccccc3c2=O)cc1	pPAFAH inh 37 | pPAFAH FP conf 46
O=C(c1cccs1)c1cn(Cc2ccccc2Cl)c2ccccc12	pPAFAH inh 71 | pPAFAH FP conf 71
O=C(OC1CC2CCC(N2)C1C(=O)O)c1ccccc1 (configuration not stated)	none (no result: ZTA DNA inh, EBNA-1 inh)
O=C1NC(=O)N(Cc2ccco2)C(=O)/C1=C/C=C/c1ccco1	pPAFAH inh 33, ZTA DNA inh 35, PAFAH2 FP inh 33 | Zta DNA confirm inactive | EBNA-1 counter inactive
CNc1ccc2oc(C[C@H]3O[C@@]4(CC[C@H]3C)O[C@H]([C@H](C)C(=O)c3ccc[nH]3)[C@H](C)C[C@H]4C)nc2c1C(=O)O	pPAFAH inh 38 | pPAFAH FP conf inactive
CC(C)c1ccc(N=Cc2c(O)n(C3CC3)c(=S)[nH]c2=O)cc1	none
CCOC(=O)c1c(NS(=O)(=O)c2ccccc2)n(CCCOC)c2nc3ccccc3nc12	ZTA DNA inh 56, PAFAH1B3 FP inh 27 | Zta DNA confirm inactive | EBNA-1 counter inactive | PAFAH1B3 conf FP inactive
COc1ccc(-n2c(O)c(C(C)=NCCN3CCNCC3)c(=O)[nH]c2=O)cc1	none
O=C(N/N=C/c1c(O)n(CCC2=CCCCC2)c(=O)[nH]c1=O)c1ccccc1	none
